Measured values reported in PubChem BioAssay (NCI).
The panel holds about 83,000 compounds, 20% with a hit somewhere; the sample as a whole holds those more often.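 Cell lines were cultured in 96-well plates, exposed to a single compound concentration, and assessed for percent growth 48 hours later.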 Activity calls are given as the source filed them. Rule for the calls: active = growth percent below 10; inactive = the rest.

test system: RXF 393 renal; test: NCI-60 one-dose screen, 48 h (100 = growth as untreated, 0 = no growth, -100 = all killed); settings: 10 µM unless noted

| SMILES | growth |
| --- | --- |
| Cc1cc(CSc2ccc(Cl)cc2)ccc1N | 105% (inactive) |
| Cc1nc2ccccc2c(=O)n1-c1cccc(OCc2cn(-c3cccc(O)c3)nn2)c1 | 105% (inactive) |
| CCCCCCCCCCN1CC2CCCCC2C1 (stereo not given) | 77.7% (inactive) |
| CCCCN(CCC)CCCCCCCCCCN1CCCc2ccccc21 | 109% (inactive) |
| C/C=C(/C)C(=O)OC1C=C(CO)C(=O)C(OC(=O)/C(C)=C\C)C1C(C)C (stereo not given) | -79.2% (active) |
| O=C1C(Cl)=C(Nc2ccc(Nc3ccccc3)c(NC3=C(Cl)C(=O)c4ccccc4C3=O)c2)C(=O)c2ccccc21 | 74.3% (inactive) |
| CN1CCN(Cc2ccc(NC(=O)c3cncc(C#Cc4c(N)ncc5ccc(F)cc45)c3)cc2C(F)(F)F)CC1 | -73.8% (active) |
| COc1cccc(CNC(=O)c2cccc(C3CC(=O)c4c(cc(OC)c(OC)c4OC)O3)c2)c1 (stereo not given) | 84.3% (inactive) |
| COC(=O)C1CC(=O)N(C(=O)Nc2ccc(Cl)cc2Cl)C1 (stereo not given) | 120% (inactive) |
| O=C(/C=C\c1ccc(NCc2ccc(C(=O)O)cc2)cc1)CCl | 65.2% (inactive) |
| CC1(C)NC(=S)NC1=O | 105% (inactive) |
| Cc1ccc(C(=O)Nc2ccc(CN3CCN(C)CC3)c(C(F)(F)F)c2)cc1C#Cc1cncc2ncccc12 | -95.7% (active) |
| COc1ccc(-c2nc(N)n(C(=S)Nc3ccccc3)n2)cc1 | 103% (inactive) |
| O=C(O)c1ccc(-c2nn(-c3ccc(C(=O)O)cc3)cc2CNc2ccc(Br)cc2)cc1 | 111% (inactive) |
| CCS(=O)(=O)N[C@@H]1O[C@H](COC(C)=O)C(OC(C)=O)[C@H](OC(C)=O)C1OC(C)=O (stereo not given in full) | 88.1% (inactive) |
